# Results filed as inconclusive are left out. Active and inactive are the calls of the source. Calls follow the shape of the dose curve; as a rule, active = well fitted curve in the direction sought with a large enough effect; inconclusive = small, poorly fitted or top-dose-only effect, or another doubt; inactive = no such curve, though single readings can be large; an effect the other way counts as inactive or inconclusive.
# Tests used:
# [1] = BET inhibitor-based combinations targeting novel dependencies in MECOM-rearranged (r) AML: SET-2 cell line (AID 2202231); conditions: SET-2 AML cells viability, CellTiter-Glo luminescence, 48 h; viability: active compounds read low, concentration not given here; also: nearly all actives have a fitted effect of over 35% in size;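 as to viability: plate controls were DMSO treated cells for no effect and wells without cells for full effect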
# How it was run: (§1)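 Readout: CellTiter-Glo luminescence. Exposure: 48 h, 11 concentrations, 500 cells/well. Metric: AUC and within-line Z-AUC after DMSO/empty-well normalization.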
# [2] = BET inhibitor-based combinations targeting novel dependencies in MECOM-rearranged (r) AML: HNT-34 cell line (AID 2202234); also: nearly all actives have a fitted effect of over 35% in size
# How it was run: (§2)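 Seeding density was 500 cells/well, and drug exposure lasted 48 hr under standard culture conditions. Read-out used CellTiter-Glo reagent with a 15 min room-temperature incubation before luminescence measurement; AUC and Z-AUC summarize the normalized responses.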
# [3] = BET inhibitor-based combinations targeting novel dependencies in MECOM-rearranged (r) AML: UCSD-AML1 cell line (AID 2202235); also: nearly all actives have a fitted effect of over 40% in size
# How it was run: as §2
# [4] = BET inhibitor-based combinations targeting novel dependencies in MECOM-rearranged (r) AML: AML-191 cell line (AID 2202236; also: nearly all actives have a fitted effect of over 35% in size)
# How it was run: as §1
# [5] = BET inhibitor-based combinations targeting novel dependencies in MECOM-rearranged (r) AML: AML-194 cell line (AID 2202237; also: nearly all actives have a fitted effect of over 40% in size)
# How it was run: as §1
# [6] = BET inhibitor-based combinations targeting novel dependencies in MECOM-rearranged (r) AML: MV-4-11 cell line (AID 2202233); also: nearly all actives have a fitted effect of over 45% in size
# How it was run: as §2
# Potency is read from the fitted curve at half-maximal effect.
Compound,viability [1],Potency [2],Potency [3],Potency [4],Potency [5],Potency [1],Potency [6]
OC1CCC([C@H](O)C[C@H]2c3c(F)cccc3-c3cncn32)CC1 (some centres undefined),118% (inactive),inactive,inactive,inactive,inactive,–,–
C[C@H](Nc1nc(N[C@H](C)C(F)(F)F)nc(-c2cccc(Cl)n2)n1)C(F)(F)F,120% (inactive),inactive,inactive,inactive,–,–,–
O=C(Nc1nccs1)C(c1cc(F)ccc1O)N1Cc2ccccc2C1=O (centres undefined),–,16.6 µM (active),inactive,inactive,inactive,18.6 µM (active),–
CC(/C=C/[C@@H]1C[C@]1(C)c1ccc2c(c1)C(C)(C)CCC2(C)C)=C\C(=O)O,110% (inactive),18.6 µM (active),–,–,–,–,–
O=C(N[C@@H](c1ccccc1)[C@@H]1CCCCN1)c1cccc(C(F)(F)F)c1Cl,–,18.6 µM (active),–,–,–,1.18 µM (active),–
CC(=O)CC(c1ccccc1)c1c(O)c2ccccc2oc1=O (centres undefined),107% (inactive),inactive,inactive,inactive,inactive,–,–
C=CC(=O)Nc1cc(N2CCN(CC)CC2)ccc1Nc1cc(N(C)C(=O)Nc2c(Cl)c(OC)cc(OC)c2Cl)ncn1,112% (inactive),–,–,inactive,–,–,20.9 µM (active)
O=C(/C=C/c1ccc(CN(CCO)CCc2c[nH]c3ccccc23)cc1)NO,–,0.148 µM (active),–,0.148 µM (active),–,0.166 µM (active),–
CN1CCN(c2ccc3nc(-c4c(N)c5c(F)cccc5[nH]c4=O)[nH]c3c2)CC1,–,0.833 µM (active),3.32 µM (active),1.86 µM (active),1.86 µM (active),4.17 µM (active),–
CCCCC[C@H](O)/C=C/[C@H]1[C@H](O)CC(=O)[C@@H]1CCCCCCC(=O)O,103% (inactive),16.6 µM (active),11.8 µM (active),inactive,inactive,–,–
